Consider 40 molecules from PubChem BioAssay (Tox21).

Results filed as inconclusive are left out. Entries that show only a call come without a potency. Activity calls are given as the source filed them. Calls come from the whole dose curve; as a rule, active = well fitted cell-killing curve with a large enough effect in the repeat runs; inconclusive = weak or mixed curves; inactive = no such curve, though single readings can be large or run the other way.
Potency is the fitted concentration of half-maximal effect.

The experiment can be described thus: qHTS assay to identify small molecule antagonists of the peroxisome proliferator-activated receptor delta (PPARd) signaling pathway - cell viability counter screen (AID 743213). Note: nearly all actives have a fitted effect of over 50% in size. Particulars: PPARd-bla HEK293H viability, CellTiter-Glo luminescence, 17 h; series mostly up to 62 µM. From the text: U.S. Tox21 Program National Center for Advancing Translational Sciences [NCATS] NIH Chemical Genomics Center [NCGC] U.S. Environmental Protection Agency [EPA] National Institutes of Environmental Health Sciences [NIEHS] National Toxicology Program [NTP] U.S. Food and Drug Administration [FDA] Tox21 Assay Overview: The peroxisome proliferator-activated receptors (PPARs) are lipid-activated transcription factors of the nuclear receptor superfamily with three distinct subtypes namely PPAR alpha, PPAR delta (PPARd) and PPAR gamma. All these subtypes heterodimerizes with Retinoid X receptor (RXR) and have different physiological functions. […] To identify the compounds that inhibit PPAR-delta signaling, GeneBLAzer PPAR delta UAS-bla HEK293H cell line (Invitrogen, Carlsbad, CA, USA) containing a beta-lactamase reporter gene under the control of an Upstream Activator Sequence (UAS) was used to screen the Tox21 compound library. The cytotoxicity of the Tox21 compound library against the PPARd-bla cell line was tested in parallel by measuring the cell viability using CellTiter-Glo assay (Promega, Madison, WI) in the same wells.
Tox21 Assay Protocol Summary: PPARd-bla cells were dispensed at 3000 cells/5uL/well in 1536-well black wall/clear bottom plates using a Multidrop Combi (Thermo Fisher Scientific, Waltham, MA) dispenser. After the assay plates were incubated at 37 C and 5% CO2 for 5 h, 23 nL of compounds dissolved in DMSO, positive controls or DMSO only was transferred to the assay plate by a Pintool station (Kalypsys, San Diego, CA), followed by addition of 1ul L165041 (300 nM, final concentration in the wells). The assay plates were incubated at 37 C for 17 h, and then 1 uL of LiveBLAzerTM B/G FRET substrate was added using a Bioraptr Flying Reagent Dispenser (FRD) workstation (Beckman Coulter, Indianapolis, IN, USA). The assay plates were incubated at room temperature for 2 h and fluorescence intensity was measured by an Envision plate reader (PerkinElmer, Shelton, CT). For cell viability readout that measures cytotoxicity, 3 ul/well of CellTiter-Glo reagent was added into the assay plates using a Bioraptr FRD. After 30 min incubation at room temperature, the luminescence intensity in the plates was measured using a ViewLux plate reader (PerkinElmer).
For `COC(OC)OC`, the Potency result is “inactive”. In the case of `CC(C)(C)S`, the Potency entry was “inactive”. To `O=P(O)(O)Oc1ccccc1` belongs “inactive”; to `COc1ccc2nc(S(=O)Cc3ncc(C)c(OC)c3C)[nH]c2c1` (stereo not given), “inactive”; to `CCOC(=O)N1CCC(Nc2ccc(Cl)cc2N)CC1`, “inactive”. To `Cc1ccc(Cl)cc1N` belongs “inactive”; to `COc1cc(S(=O)(=O)Nc2ccccc2)c(OC)cc1N`, “inactive”; to `O=C(c1ccccc1)C1CCC1`, “inactive”. To `CC12CC3CC(C)(C1)CC(N)(C3)C2` belongs “inactive”.

With `O=C1OC[C@H](Cc2cccc(O)c2)[C@H]1Cc1cccc(O)c1`, the Potency result is “inactive”. To `CCC(CO)(CO)[N+](=O)[O-]` belongs “inactive”; to `Cc1ccc(S(=O)(=O)NC(=O)NC2CCCCC2)cc1`, “inactive”; to `CCN(CC)CC(=O)Nc1c(C)cccc1C(=O)OC`, “inactive”. For `CC1CCCO1` (stereo not given), the Potency result was “inactive”. Take `COC(=O)CC(C(C)=O)C(=O)OC` (stereo not given): the Potency entry is “inactive”. On to `CC(C)(C(=O)c1cccnc1)c1cccnc1`, for which the Potency entry is “inactive”. For `Nc1ccn([C@H]2CS[C@@H](CO)O2)c(=O)n1`, the Potency entry was “inactive”. For `NC(=O)c1ccccc1[N+](=O)[O-]`, the Potency entry is “inactive”. To `O=[N+]([O-])c1ccc2ncccc2c1` belongs “inactive”. To `CC1CCC(C(C)CS)CC1S` (stereo not given) belongs “inactive”; to `O=C(Nc1ccc(C(=O)O)c(O)c1)c1ccccc1`, “inactive”. To `CNCc1ccc(NC(=O)c2c[nH]c3c2C(=O)CCC3)cc1` belongs “inactive”; to `Cc1cc(CCC(=O)OCCOCCOCCOC(=O)CCc2cc(C)c(O)c(C(C)(C)C)c2)cc(C(C)(C)C)c1O`, “inactive”; to `Cc1ccc(N(CCO)CCO)cc1`, “inactive”. As for `O=C(O)CCCc1c[nH]c2ccccc12`, the Potency result was “inactive”. To `CC(O)Cn1cnc2c1c(=O)n(C)c(=O)n2C` (stereo not given) belongs “inactive”. On to `CC1C(C)(C)C2=C(C(=O)CCC2)C1(C)C` (stereo not given), for which the Potency result is “inactive”. As to `CC(CO)(CO)C(=O)O`, the Potency entry was “inactive”. To `CCCCCCCCCCCCCC(=O)OCC(O)CO` (stereo not given) belongs “inactive”.

With `SCCc1cnccn1`, the Potency entry is “inactive”. To `COC(CC(C)CCCC(C)(C)O)OC` (stereo not given) belongs “inactive”; to `CC(=O)OCC(=O)[C@@]1(OC(C)=O)[C@@H](C)C[C@H]2[C@@H]3C[C@H](F)C4=CC(=O)C=C[C@]4(C)[C@@]3(F)[C@@H](O)C[C@@]21C`, “inactive”; to `CC1=CC[C@@]23C[C@@H]1C(C)(C)[C@@H]2CC[C@H]3C`, “inactive”. Take `O=C(CCS)OCC(COC(=O)CCS)(COC(=O)CCS)COC(=O)CCS`: the Potency entry is “inactive”.

`CN1CCCN(C(c2ccccc2)c2ccc(Cl)cc2)CC1` (stereo not given): the Potency is 26.6 µM (active).

In the case of `CC(C(=O)O)c1ccc(C(=O)c2cccs2)cc1` (stereo not given), the Potency result is “inactive”.

For `CC(C)c1ccc(C(=O)N=C(N)N)cc1S(C)(=O)=O`, the Potency entry was “inactive”. To `O=C(Oc1ccccc1)c1ccc2ccccc2c1O` belongs “inactive”; to `CC(C)COC(=O)COc1cc(Cl)c(Cl)cc1Cl`, “inactive”; to `CCCCCc1ccco1`, “inactive”.
